This note sets out measurements from PubChem BioAssay AID1463 (National Center for Advancing Translational Sciences (NCATS), 2008).

Molecules are shown by their SMILES. Several values for one entry are separate records, joined by “and”; a condition that tells them apart may be missing. Equal entries are not always repeated. The whole screen tested about 280,000 compounds, of which about 2,600 (0.93%) were called active. Another 8% or so got no clear call; they are omitted. Many of the other results were omitted from the sample, so actives are more common in it than they were. Values without a mark were called inactive. Calls come from the whole dose curve; as a rule, active = well fitted curve in the direction sought with a large enough effect; inconclusive = small, poorly fitted or top-dose-only effect; inactive = flat fitted curve, though single readings scatter.
% is set by controls: 0 for no effect and ±100 for the full control effect; potency is the fitted concentration of half-maximal effect; tags give direction and shape of the fitted curve or compound fluorescence and quenching.

A short description of this test: Counterscreen qHTS for Inhibitors of Tau Fibril Formation, Fluorescence Polarization. Note: nearly all actives have a fitted effect of over 55% in size. As to conditions: tau K18 P301L (four-repeat tau fragment) Alexa594 fluorescence, heparin fibrillization; series mostly up to 57.7 µM; activity change, negative = decrease: at the top concentration. The text has this:
NIH Molecular Libraries Probe Production Network [MLPCN]
NIH Chemical Genomics Center [NCGC]
Assay Provider: Carlo Ballatore, University of Pennsylvania
The microtubule-associated protein tau is an abundant protein in the axons of neurons that stabilizes microtubules. With its ability to modulate microtubule dynamics, tau contributes directly or indirectly, to key structural and regulatory cellular functions. Particularly important is the influence tau exerts on axonal transport, which allows signaling molecules, trophic factors and other essential cellular constituents to travel along the axons. Under pathological conditions, tau becomes sequestered into insoluble aggregates called neurofibrillary tangles. This phenomenon is believed to have pathological consequences by promoting axonal transport deficits that ultimately lead to synaptic dysfunction and neuronal loss. To identify inhibitors of tau aggregation, a heparin-induced tau fibril formation assay was used that employed a recombinantly expressed fragment of tau, K18 (Q242-E372), bearing a P301L mutation (Gustke et al. 1994; Hong et al. 1998). […] Total fluorescence (555 nm excitation and 632 nm emission) was measured to identify fluorescent or absorbent compounds at this wavelength. Such compounds may be artifacts that interfere with the Alexa 594 Tau fluorescence polarization assay.
Gustke, N., B. Trinczek, et al. (1994). "Domains of tau protein and interactions with microtubules." Biochemistry 33(32): 9511-22.
Hong, M., V. Zhukareva, et al. (1998).
Li, W. and V. M. Lee (2006). "Characterization of two VQIXXK motifs for tau fibrillization in vitro." Biochemistry 45(51): 15692-701.
von Bergen, M., S. Barghorn, et al. (2001). "Mutations of tau protein in frontotemporal dementia promote aggregation of paired helical filaments by enhancing local beta-structure." J Biol Chem 276(51): 48165-74.
NCGC Assay Protocol Summary:
For screening, 2 uL/well human K18 P301L (15 uM unlabeled and 0.24 uM Alexa 594-labeled tau final concentrations) in reagent buffer (100 mM sodium acetate pH 7) was dispensed into black solid 1536-well plates (Grenier) using a solenoid-based dispenser. Following transfer of 23 nL compound or DMSO vehicle by a pin tool, 2 uL/well heparin (20 uM final concentration) in reagent buffer was added and the plate centrifuged 15 s at 1000 RPM. Plates were incubated 6 hr at 37 C and then 1 uL/well ThT (30 uM final concentration) was added. After a 1 hr ambient incubation, the plates were read by an Envision (Perkin Elmer) to monitor Alexa 594 FP (555 nm excitation and 632 nm emission).
Keywords: NIH Roadmap, MLPCN, MLI, MLSMR, NCGC, qHTS, tau, tauopathies, Alzheimer's disease, fibril, neurodegeneration, aggregation
A general note: The purpose of a counterscreen is to sort out artefacts and off-target activity.
With `Cn1c(=O)c2c(nc(N/N=C/c3cccs3)n2Cc2ccc(Br)cc2)n(C)c1=O`, the Potency was 14.1 µM [quencher] (active).

On to `CCC(=O)Nc1cccc(C(=O)OCc2cc(=O)n3nc(CC)sc3n2)c1`, for which the “activity change, negative = decrease” value was 1.65%.

Turning to `COc1ccc2nc(NC(=O)[C@@H]3CCCN3C(=O)c3cccs3)sc2c1`, the “activity change, negative = decrease” value is -1.01%.

For the compound `Cc1ccccc1CNC(=O)c1ccc(NC(=O)N2CCCCc3ccccc32)cc1`, the “activity change, negative = decrease” value is 9.05%.

For `O=C(N/N=C/c1ccc([N+](=O)[O-])cc1)C(=O)N1CCCC1`, the “activity change, negative = decrease” value was 4.17%.

Turning to `CCOC(=O)C1CCCN(C(=O)c2ccc3c(c2)sc2nc(-c4ccc(CC)cc4)cn23)C1` (stereo not drawn), the “activity change, negative = decrease” value was 2.07%.

For the compound `CC[C@@H]1Cc2cc(O)ccc2C2=C1c1ccc(O)cc1C[C@H]2CC`, the Potency was 5.01 µM [quencher] (active) and 10 µM [quencher] (active).

For `O=C(COC(=O)c1c2c(nc3ccccc13)/C(=C\c1cccs1)CCC2)Nc1ccccc1Cl`, the “activity change, negative = decrease” value is -17.9%.

As to `CCOc1cccc(NC(=O)CC#N)c1`, the “activity change, negative = decrease” value is -0.295%.

Take `Cn1ccc(NC(=O)Nc2ccc(Cl)cc2)n1`: the “activity change, negative = decrease” value is -10.6%.

Regarding `Cc1nn(CC(=O)NCCc2ccccc2)c(=O)c2c1sc1ccccc12`, the “activity change, negative = decrease” value was 8.41%.

For `COc1cccc(NC(=S)N(CCc2c(C)[nH]c3ccccc23)Cc2ccco2)c1`, the Potency was 12.6 µM [quencher] (active).

For `Cc1cc2c(cc3c(SCc4nc(-c5ccccc5)oc4C)nnc(C)n32)o1`, the “activity change, negative = decrease” value is -15.1%.

`CN(C)c1cc2c(Nc3ccc4c(cnn4Cc4ccccc4)c3)ncnc2cn1`: the Potency was 7.08 µM [quencher] (active).

Regarding `CCc1ccc(CN(Cc2ccco2)C(=O)c2ccccc2Cl)cc1`, the “activity change, negative = decrease” value was -6.34%.

For the compound `CN(CC(=O)Nc1cccc(F)c1)CC(=O)Nc1cccc([N+](=O)[O-])c1`, the “activity change, negative = decrease” value is -23.4%.

Turning to `CC(=O)N1CCc2cc(S(=O)(=O)NC(Cc3ccccc3)C(=O)NCc3ccc(C)cc3)ccc21` (stereo not drawn), the “activity change, negative = decrease” value was -9.61%.

As to `CCCN(CCC)S(=O)(=O)c1ccc(C(=O)Nc2sc3c(c2C(=O)OC)CCN(CC)C3)cc1`, the “activity change, negative = decrease” value is -6.21%.

Consider `Cc1nc(C)c(-c2csc(NCCc3ccccc3)n2)s1`, for which the “activity change, negative = decrease” value was -27.9%.

Take `O=[N+]([O-])c1cc(Cl)cc(/C=N/NC(=S)Nc2cc(S(=O)(=O)N3CCOCC3)ccc2Cl)c1O`: the Potency is 8.91 µM [quencher] (active).

Regarding `COc1ccc(N=C(C)c2sc3ccccc3c2O)cc1`, the “activity change, negative = decrease” value is -23.8%.

As to `CCN(CC)c1ccc(NC(=O)CN2C(=O)c3cccnc3Oc3ccc(Cl)cc32)c(C)c1`, the “activity change, negative = decrease” value was -14%.

Turning to `CCCNC(=O)C1CCC(Cn2c(=O)c3sccc3n(Cc3ccccc3F)c2=O)CC1` (stereo not drawn), the “activity change, negative = decrease” value was 9.61%.

On to `O=C(NCC(c1ccc2c(c1)OCO2)N1CCN(c2ccccc2)CC1)C(=O)Nc1ccccc1F` (stereo not drawn), for which the “activity change, negative = decrease” value was -27.4%.

On to `Cc1cc(Nc2ccccc2)n(CCC#N)n1`, for which the “activity change, negative = decrease” value was 4.45%.

As to `COc1cccc(/C=N\NC(=O)C2=NNC(=O)C2C)c1O` (stereo not drawn), the “activity change, negative = decrease” value is -16%.

In the case of `Cc1cccc(-n2ccnc2SCC(=O)Nc2cc(C(F)(F)F)ccc2Cl)c1`, the “activity change, negative = decrease” value is -11.6%.

Regarding `Oc1ccc(/C=N/Nc2nc(-c3ccccc3F)nc3ccccc23)c(O)c1`, the Potency was 5.01 µM [quencher] (active).

As for `Cc1cccc(NC(=O)c2ccc(F)c(S(=O)(=O)N(C)C3CCCCC3)c2)c1`, the “activity change, negative = decrease” value was -29.8%.

With `O=C(O)c1ccc(NC(=O)c2cn(-c3ccccc3)nc2-c2ccc(Cl)cc2)cc1`, the “activity change, negative = decrease” value is -7.53%.

For `Cc1ccc2nc(N3CCN(c4cccc(Cl)c4)CC3)c3nnnn3c2c1`, the “activity change, negative = decrease” value is -17.8%.

Turning to `Cc1cc(/C=N/NC(=O)c2cccnc2)c(C)n1CC(C)C`, the “activity change, negative = decrease” value is -4.42%.

Consider `Cc1cccc(NC(=O)CSc2ncc(-c3ccccc3)[nH]2)c1C`, for which the “activity change, negative = decrease” value is -24.1%.

Take `COc1cc(NC(=O)Cn2nc(-c3ccc(C)c(C)c3)ccc2=O)cc(OC)c1`: the “activity change, negative = decrease” value is -3.4%.

For `Cc1nc(NNC(=O)c2ccccc2)cc(-c2ccccc2)n1`, the “activity change, negative = decrease” value is -5.45%.

Consider `O=[N+]([O-])c1ccc(N2CCN(c3ccc(O)cc3)CC2)c(Cl)c1`, for which the Potency is 14.1 µM [quencher] (active).

As for `Cc1cc(C)c(/C=C/c2onc(C)c2S(=O)(=O)N2CCC(C(=O)Nc3ccc(Cl)cc3C)CC2)c(C)c1`, the “activity change, negative = decrease” value was -5.75%.

For `Oc1ccc(/C=N/N(Cc2ccccc2)c2ccccc2)cc1`, the Potency is 15.8 µM [quencher] (active).

Consider `COc1cccc(Nc2nnc(SCC(=O)N3CC(C)OC(C)C3)s2)c1` (stereo not drawn), for which the “activity change, negative = decrease” value is -7.2%.

On to `CCOc1cc(-c2cc(-c3ccc(OC)cc3)nc(N)c2C#N)ccc1O`, for which the “activity change, negative = decrease” value was -26%.

In the case of `CCOc1ccc2nc(Nc3nc4ccc(NC(C)=O)cc4s3)sc2c1`, the Potency was 15.8 µM [quencher] (active).

In the case of `COc1ccc(NC(=O)COCc2cc(-c3ccco3)on2)cc1`, the “activity change, negative = decrease” value was -5.46%.

On to `CCOc1cccc(NC(=O)CSc2ncc(-c3ccc(Cl)cc3)[nH]2)c1`, for which the Potency was 11.2 µM [quencher] (active).

Regarding `Cc1ccc2onc(CC(=O)N3CCN(c4ccc(Cl)cc4)CC3)c2c1`, the “activity change, negative = decrease” value was 2.99%.

Regarding `COc1ccc2nc(Nc3nc(-c4cc5ccccc5oc4=O)cs3)sc2c1`, the “activity change, negative = decrease” value is -9.89%.

For `COc1ccc(Cl)cc1NC(=O)c1sc2nc3c(cc2c1N)CN(C)CC3`, the Potency is 10 µM [quencher] (active).

Turning to `Cc1cccc(N2CCN(C(=O)CCSCc3ccccc3F)CC2)c1C`, the “activity change, negative = decrease” value was -13.6%.

Turning to `O=C(Cn1c(=O)n(-c2ccc(F)cc2)c(=O)c2sccc21)Nc1cccc(C(F)(F)F)c1`, the “activity change, negative = decrease” value is -26.6%.
